Screening data from PubChem.
Hits are enriched below; roughly 8% of the tested compounds scored in any of these assays.
HT1080 IDH1KD tx: toxicity to HT-1080 IDH1 knockdown cells (counter line). HT-1080 IDH1 knockdown viability, ATP luminescence, 48 h. Potency, µM (highest dose often 46.1 µM), for the others: at the highest dose activity, negative = toxicity, hits mostly cytotoxic. 2% of 360,000 active. AID 686971;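 also: 0% = DMSO wells and -100% = cell-free medium wells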
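Luminescent ATP read-out (CellTiter-Glo, 10 min at room temperature) after 48 h compound exposure at 37 °C gave viability of IDH1-knockdown HT-1080 cells. Activity was normalised to DMSO and cell-free wells, then fitted as concentration-response curves.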
SW480 rerep: DNA re-replication induction in SW480 cells | 1.8% of 340,000 active | Potency, µM (titrated, usually from 46.1 µM), inactives show top-dose re-replication activation, most hits filed as activators | SW480 DNA re-replication, Hoechst DNA content imaging, 48 h | AID 624297; also: % of control where 0% means no effect; nearly all actives have a fitted effect of over 55% in size
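Compounds, transferred as 23 nL by pin tool, were incubated with cells for 48 hr; DNA content per nucleus was then quantified by Hoechst staining and fluorescence plate imaging.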
HT1080-NT tox: kills 2HG-producing HT-1080-NT fibrosarcoma cells. Potency, µM (doses to about 46.1 µM), for inactives: top-dose activity, negative = less viability, most hits filed as cytotoxic. AID 686970. 1.6% of 360,000 active. HT-1080-NT fibrosarcoma viability, CellTiter-Glo ATP luminescence, 48 h;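 also: NT is the 2HG producing partner of a matched IDH1 knockdown line; 0% = DMSO-treated cells and -100% = media-only wells without cells; nearly all actives have a fitted effect of over 55% in size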
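Toxicity toward the 2HG-producing NT line was scored as %Activity, normalised to DMSO and no-cell wells, from CellTiter-Glo luminescence after 48 hours' treatment.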
KB-3-1 tox: kills parental KB-3-1 adenocarcinoma cells | KB-3-1 viability, CellTiter-Glo ATP luminescence, 72 h | Potency, µM (top dose mostly 46.1 µM), hits mostly cytotoxic | 1.4% of 400,000 active; also: % is scaled to controls: 0 for no effect and ±100 for the full control effect; nearly all actives have a fitted effect of over 60% in size
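Multi-concentration cytotoxicity screen in KB-3-1 cells grown in DMEM lacking phenol red with 10% FBS. After 72 h at 37 °C with compound, ATP-dependent luminescence was recorded.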
KB-V1 MDR tox: kills drug-selected multidrug resistant KB-V1 cells. 3.4% of 400,000 active. KB-V1 MDR cells viability, CellTiter-Glo, 72 h. Potency, µM (doses to about 46.1 µM), usual class: cytotoxic; also: % is scaled to controls: 0 for no effect and ±100 for the full control effect; nearly all actives have a fitted effect of over 60% in size
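Cytotoxicity via CellTiter-Glo luminescence after 72 h compound exposure at 37 degrees C. Cells: drug-selected KB-V1 line, DMEM phenol-red free plus 10% FBS. Compounds tested at multiple concentrations; normalized data fitted to concentration-effect curves.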
MCF10A rerep: induces DNA re-replication in MCF 10a normal breast cells; MCF 10A DNA re-replication, Hoechst nuclear intensity, 48 h; Potency, µM (top dose mostly 46.1 µM), without a hit: at the highest dose activity, positive = re-replication, most hits filed as activators; 2.9% of 350,000 active; also: % of control where 0% means no effect; nearly all actives have a fitted effect of over 50% in size
* hit, by the source's call; i = inactive; ? = inconclusive; . = no result shown; + = active, no number; [ ] = another dose, or the depositor's remark. Calls follow the shape of the dose curve; as a rule, active = well fitted curve in the direction sought with a large enough effect; inconclusive = small, poorly fitted or top-dose-only effect, or another doubt; inactive = no such curve, though single readings can be large; an effect the other way counts as inactive or inconclusive. Potency is read from the fitted curve at half-maximal effect.

SMILES | HT1080 IDH1KD tx | SW480 rerep | HT1080-NT tox | KB-3-1 tox | KB-V1 MDR tox | MCF10A rerep
Cc1cc(N2CCN(C)CC2)nc2ccc(NC(=S)NCCCN3CCc4ccccc4C3)cc12 | 16.4µM* | ? | 18.4µM* | i | i | ?
c1ccc(Nc2ncnc3sccc23)cc1 | 0.3% | -24.9% | -6.8% | i | i | ?
N#C/C(=C(/O)CCl)c1nc2ccccc2[nH]1 | ? | ? | ? | ? | 23.1µM* | ?
COc1ccc(CNC(=O)c2cc3c(s2)-c2c(C)cccc2OC3)cc1 | . | . | . | i | i | .
O=C(Nc1csc([N+](=O)[O-])c1)Nc1c(Cl)cccc1Cl | 0.5% | -9.5% | -15.5% | i | i | 12.2%
O=C(COc1ccccc1C(=O)Nc1ccccc1)Nc1ccccc1Cl | -0.9% | . | -20.4% | . | . | .
CCN(CC)c1ccc(/C=N/N=C(c2ccccc2)c2ccccc2)c(O)c1 | -22.6% | 23.1µM* | -6.1% | i | ? | ?
COc1ccc(NC(=O)C2Cc3c(-c4ccc5c(c4)OCO5)ccnc3O2)cc1 (centres undefined) | ? | . | ? | 9.2µM* | ? | .
O=C(O)CSCC(=O)Nc1cc(C(F)(F)F)ccc1Cl | 1.4% | -3.2% | 7.1% | i | i | -1.4%
COc1ccc(C(=O)C2CCCN(Cc3cccn3-c3ccccn3)C2)cc1F (centres undefined) | ? | 1.7%[1.84 µM] | -14.7% | i | i | ?
Cc1ccc(-n2cnc3c(=O)[nH]cnc32)cc1 | 10.9% | -1.2% | 0.5% | ? | 9.2µM* | -26.1%
Cc1nnc(NC(=O)c2sc3nc(-c4cccs4)cc(C(F)(F)F)c3c2N)s1 | -4.6% | 3.7% | -22.9% | i | 13µM* | ?
NC(Cc1ccccc1)c1csc(Nc2nncc3ccccc23)n1 (centres undefined) | ? | . | ? | ? | 23.1µM* | .
COc1ccc2nc(N3CCCC3)c(C#N)cc2c1 | 7.0% | ? | 17.9% | i | 13µM* | ?
O=C(CSc1nc(-c2ccccc2)c(-c2ccccc2)[nH]1)NCCN1C(=O)CSC1=O | 6.51µM* | ? | 4.61µM* | 3.66µM* | ? | ?
CC(=O)c1ccc(OCc2cn(CC(=O)c3ccc(O)cc3)nn2)c(C)c1 | 10.9% | . | 4.5% | i | i | .
COc1ccc(C)cc1NC(=O)CC1COc2ccccc2O1 (centres undefined) | 12.0% | 0.3% | -1.1% | i | i | ?
COc1ccc(CCNC(=O)CCc2c(C)nc3cc(-c4ccccc4OC)nn3c2C)c(OC)c1 | . | . | . | i | i | .
Cc1cc(-c2nn3c(-c4ccccc4)nnc3s2)c2ccccc2n1 | -17.3% | 7.9% | -2.1% | ? | 1.03µM* | -1.7%
CCOC(=O)c1c(C)c(/C=N/Nc2ccccc2)n(C)c1C | -14.4% | 30.0% | -20.6% | i | i | 11.6µM*
COc1ccc(OC)c(NS(=O)(=O)c2ccc(NC(=O)c3ccc(NS(C)(=O)=O)cc3)cc2)c1 | 8.1% | -97.6% | 0.7% | 16.4µM* | i | ?
Cc1ccc(S(=O)(=O)C(CNC(=O)C(=O)NCCc2ccc(Cl)cc2)c2cccs2)cc1 (centres undefined) | . | . | . | i | i | .
COc1cc2c(cc1OC)C(C)N(C(=O)c1ccc(Cl)c(S(=O)(=O)N3CCCCC3)c1)CC2 (centres undefined) | -18.5% | 18.3% | -23.3% | 11.6µM* | i | 4.9%
O=C(C[n+]1cc(Br)cc(Br)c1)c1ccc2c(c1)CCCC2 | . | . | . | i | i | .
O=C(CCSc1nc(-c2ccc3c(c2)OCO3)cc(C(F)(F)F)n1)NCc1ccccc1 | ? | 4.2% | -11.9% | i | i | ?
SMILES | HT1080 IDH1KD tx | SW480 rerep | HT1080-NT tox | KB-3-1 tox | KB-V1 MDR tox | MCF10A rerep
COc1ccc(/C(O)=C/c2nc3ccc(C(=O)NCCc4cccc(C)c4)cc3[nH]c2=O)cc1OC | 16.5% | ? | 7.9% | 10.3µM* | i | ?
COc1cccc(CNC(=O)c2nn(-c3ccc(C)cc3)c(=O)c3c2c2ccccc2n3C)c1 | . | . | . | i | i | .
COc1ccc(-c2cc(C)nc(SCC(=O)c3cccc([N+](=O)[O-])c3)n2)cc1 | 24.6% | 0.6% | 14.5% | i | i | ?
Cc1ccc(/C=N/N2CCN(c3ccccn3)CC2)cc1 | 14.0% | -4.1% | 10.7% | i | i | -0.1%
CC[N+](CC)(CCNC(=O)C(=O)NCC[N+](CC)(CC)Cc1ccccc1Cl)Cc1ccccc1Cl | . | -6.7% | . | . | . | -0.1%
Cc1cc(N2CCN(c3cccc(C)c3C)CC2)n2nc(C)c(-c3ccc(Cl)cc3)c2n1 | . | . | . | i | ? | .
CCOc1ccc(C(=O)/C=C/c2cn(CC(O)CN3CCc4ccccc43)c3ccccc23)cc1 (centres undefined) | . | . | . | i | ? | .
CCCCOC(=O)c1ccc(NC(=O)CC2NCCNC2=O)cc1 (centres undefined) | . | . | . | i | ? | .
COc1ccc(NC(=O)c2cc(Br)ccc2Cl)c(OC)c1 | -5.2% | -0.9% | 1.8% | i | 16.4µM* | -46.9%
CCOC(=O)CN(C(=O)CN1CCC(n2nnc3cc(C)ccc32)CC1)c1ccccc1 | -15.7% | -3.3% | -14.0% | i | i | 14.0%
O=C1CCCC2=C1C(c1ccco1)Nc1ccc3ccccc3c12 (centres undefined) | ? | -33.9% | -10.0% | i | 20.6µM* | 0.1%
CN1C(=O)CC(c2cn(Cc3ccccc3)c3ccccc23)C1=O (centres undefined) | -0.1% | 13.0% | -11.3% | i | ? | 20.2%
COc1ccccc1N1CCN(S(=O)(=O)CCNC(=O)Cc2ccc(F)cc2)CC1 | ? | ? | -26.9% | ? | 18.4µM* | 8.0%
CCOC(=O)c1c(N2C(=O)C=CC2=O)sc(C)c1C | 5.01µM* | 9.2µM* | 3.98µM* | i | i | 2.91µM*
COc1ccc(OC)c(/C=C/C(=O)Nc2ccc(C(=O)OCCC(C)C)cc2)c1 | . | . | . | i | i | .
CCOC(=O)c1cccc(NC(=O)N2CC(CC)Sc3ccccc32)c1 (centres undefined) | . | . | . | i | i | .
CCOc1ccc(N(CC)C(=O)Cn2cnc3sc(C)c(S(=O)(=O)N4CCN(c5ncccn5)CC4)c3c2=O)cc1 | . | . | . | i | i | .
CC(C)N(C(=O)N1CCC(c2nc(-c3ccncc3)no2)CC1)C(C)C | -24.4% | -0.1% | -16.3% | ? | 10.3µM* | 2.0%
CCOC(=O)C1=C(C)C(c2cccc(Oc3ccccc3)c2)NC(=S)N1 (centres undefined) | ? | 6.3% | ? | i | ? | ?
Cc1ccc(CNC(=O)CSc2ncc3c(n2)-c2cc(Cl)ccc2N(C)S3(=O)=O)cc1 | . | . | . | i | i | .
CCn1c(SCC(=O)Nc2cc(C)on2)nc2sc3c(c2c1=O)CCCC3 | ? | ? | 10µM* | i | i | ?
O=C(Cn1cnc([N+](=O)[O-])n1)N/N=C/c1ccc(O)cc1O | 18.4µM* | 11.6µM* | ? | i | i | -1.2%
COc1cc2c(cc1OC)C(C)N(CCc1ccc(Cl)cc1)CC2 (centres undefined) | ? | -96.9% | 11.6µM* | i | ? | ?
COc1ccc(CCNCc2ccc(-c3ccccc3)cc2)cc1OC | 23.1µM* | ? | 23.1µM* | i | ? | 23.1µM*
